Our source for the Potency values is PubChem BioAssay (NCATS).

The structures appear in SMILES notation. Results filed as inconclusive are left out. Calls of active or inactive are those of the source. The call rests on the fitted dose curve; in most records, active means well fitted curve in the direction sought with a large enough effect; inconclusive means small, poorly fitted or top-dose-only effect, or another doubt; inactive means no such curve, though single readings can be large; an effect the other way counts as inactive or inconclusive.

Test [1] is described as follows: qHTS of pediatric cancer cell lines to identify multiple opportunities for drug repurposing: Primary screen for TC32 cells (AID 1347089). Further: nearly all actives have a fitted effect of over 60% in size. The method, boiled down: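 Luminescent ATP read-out (CellTiter-Glo) of metabolically active TC32 cells after 48 h exposure. Concentration-response curves came from 11-point (MIPE, 0.78 nM–46 µM) or 8-point (NPC, 0.59 nM–46 µM) primary titrations; follow-up used 11 points.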

A short description of test [2]: qHTS of pediatric cancer cell lines to identify multiple opportunities for drug repurposing: Primary screen for DAOY cells (AID 1347090). Further: nearly all actives have a fitted effect of over 55% in size. Summed up:
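Cell viability, CellTiter-Glo luminescence; 500-1,000 cells/well, 8- or 11-point titration, 48 h compound exposure at 37 degrees C, 5% CO2. Controls: DMSO neutral, bortezomib 2.3 µM final as positive.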
(In general: Quantitative high-throughput screening tests each substance at several concentrations.)

Test [3] in a line: qHTS of pediatric cancer cell lines to identify multiple opportunities for drug repurposing: Primary screen for A673 cells (AID 1347092). Further: nearly all actives have a fitted effect of over 45% in size. Summed up:
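Cell viability of A673 measured by CellTiter-Glo ATP luminescence after 48 hours compound exposure. Dilution series spanned 0.78 nM to 46 µM (MIPE, 11-point) or 0.59 nM to 46 µM (NPC, 8-point); bortezomib 2.3 uM positive control.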

Test [4] in a line: qHTS of pediatric cancer cell lines to identify multiple opportunities for drug repurposing: Primary screen for BT-37 cells (AID 1347094). Summed up: (§1)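 Cells seeded at 500-1,000 cells/well in growth media, rested 5 hours at 37 degrees C, 5% CO2, then dosed; MIPE compounds at 11-point (from 0.78 nM) and NPC at 8-point (from 0.59 nM) final concentrations. Viability by CellTiter-Glo luminescence after 48 hours.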

The nature of test [5]: qHTS of pediatric cancer cell lines to identify multiple opportunities for drug repurposing: Primary screen for NB-EBc1 cells (AID 1347095). Summed up:
as §1

Test [6] can be described thus: qHTS of pediatric cancer cell lines to identify multiple opportunities for drug repurposing: Primary screen for U-2 OS cells (AID 1347096). Further: nearly all actives have a fitted effect of over 50% in size. The method, boiled down: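 Cells (500-1,000/well) rested 5 h, then received compounds for 48 h; metabolically active cells were measured by CellTiter-Glo luminescence. Final concentrations spanned up to 46 µM (MIPE, 11-point) or 0.59 nM-46 µM (NPC, 8-point) in primary screens, 11-point in follow-ups.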

The nature of test [7]: qHTS of pediatric cancer cell lines to identify multiple opportunities for drug repurposing: Primary screen for Saos-2 cells (AID 1347097). Further: nearly all actives have a fitted effect of over 40% in size. Summed up: as §1
Test [8] can be described thus: qHTS of pediatric cancer cell lines to identify multiple opportunities for drug repurposing: Primary screen for SK-N-MC cells (AID 1347093). Summed up: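 Metabolically active cells were quantified by ATP-dependent luminescence (CellTiter-Glo, 15 min at room temperature) following 48 h treatment. Cells had been plated at 500-1,000 per well and settled for 5 h beforehand.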
Potency means the concentration at half of the fitted maximal effect.

For `CC(C)(Cc1ccc2ccccc2c1)NC[C@@H](O)COc1cccc(Cl)c1C#N`, the Potency entry in test [1], in test [2], in test [6] and in test [7] was “inactive” in each case. The values for the Potency in test [3], in test [4] and in test [5] were 14.8 µM (active), 19.3 µM (active) and 2.35 µM (active), respectively.

Consider `O=C1NC(=O)C(=Cc2ccc3c(c2)OC(F)(F)O3)S1`, for which the Potency result in test [1] is “inactive”. Moreover, the Potency in test [2] is 23.5 µM (active); in test [8], 3.32 µM (active).

For the compound `COc1ccc2cccc(CCNC(C)=O)c2c1`, the Potency result in test [1], in test [2], in test [3], in test [8], in test [4] and in test [5] was “inactive” throughout. In addition, the Potency entry in test [6] and in test [7] was “inactive” in each case.

Regarding `CC(C)(C(=O)NCC(F)(F)C(F)(F)F)C(=O)N[C@@H]1C(=O)Nc2ccccc2-c2ccccc21`, the Potency entry in test [1] and in test [6] was “inactive” each time. Besides, the Potency in test [2] is 18.7 µM (active); in test [3], 0.0935 µM (active); in test [8] it was 3.72 µM (active); in test [4], 0.769 µM (active); in test [5] it was 4.69 µM (active).

Regarding `O=C(O)c1ccc(-c2cc3cccnc3c(-c3ccc4nonc4c3)n2)cc1`, the Potency entry in test [1], in test [2] and in test [6] was “inactive” throughout. Besides, the Potency in test [3] is 18.7 µM (active); in test [8] it was 3.32 µM (active); in test [4] it was 24.3 µM (active).

For `CC(=O)OC1C(C)OC(Oc2c(-c3ccc(O)cc3)oc3cc(O)cc(O)c3c2=O)C(O)C1OC(C)=O` (stereo unspecified), the Potency result in test [1], in test [2] and in test [6] was “inactive” in each case. For the same compound, the Potency in test [3] was 11.8 µM (active); in test [4], 27.3 µM (active); in test [7] it was 18.7 µM (active).

On to `CO[C@H]1C=CC=C(C)C(=O)NC2=CC(=O)C(NCCN(C)C)=C(C[C@@H](C)C[C@H](OC)[C@@H](O)[C@@H](C)C=C(C)[C@@H]1OC(N)=O)C2=O`, for which the Potency was 0.262 µM (active) in test [1]; 3.72 µM (active) in test [2]; 0.187 µM (active) in test [8]; 0.385 µM (active) in test [4]; 0.118 µM (active) in test [5]; 0.935 µM (active) in test [6]. Further, the Potency in test [7] is 2.35 µM (active).

As to `COc1ccc(-c2coc3cc(O)cc(O)c3c2=O)cc1`, the Potency entry in test [1], in test [2], in test [4], in test [5] and in test [6] was “inactive” each time. The Potency in test [8] is 10.5 µM (active).

On to `O=C(O)Cc1cccc2ccccc12`, for which the Potency entry in test [1], in test [2], in test [8], in test [4], in test [5] and in test [6] was “inactive” throughout. Besides, the Potency entry in test [7] was “inactive”.

In the case of `COC1CCC(N(C(=O)C2CCC(C)CC2)c2cc(C3=CCCCC3)sc2C(=O)O)CC1` (stereo unspecified), the Potency entry in test [1], in test [2], in test [3], in test [4], in test [6] and in test [7] was “inactive” in each case. Moreover, the Potency in test [8] was 23.5 µM (active).

Consider `COc1ccc2c(Oc3ccc(NC(=O)c4c(C)n(CC(C)(C)O)n(-c5ccccc5)c4=O)nc3)ccnc2c1`, for which the Potency entry in test [1], in test [2], in test [3] and in test [6] was “inactive” each time. In test [8], the Potency is 29.6 µM (active).

`COc1ccc(-n2c(C)c([N+](=O)[O-])c3ccc(O)cc32)cc1`: the Potency result in test [1], in test [2], in test [5], in test [6] and in test [7] was “inactive” each time. Moreover, the Potency in test [3] is 7.43 µM (active); in test [8], 1.18 µM (active).

As for `O=C(NC1CCOCC1)c1ccc(-c2cc(-c3cn[nH]c3-c3ccccn3)ccn2)cc1`, the Potency result in test [1], in test [2], in test [8], in test [4], in test [5] and in test [6] was “inactive” throughout. Further, the Potency entry in test [7] was “inactive”.

Consider `O=c1cc(-c2ccccc2)oc2cc(O)cc(O)c12`, for which the Potency result in test [1], in test [2], in test [3], in test [8], in test [5] and in test [6] was “inactive” in each case. Also, the Potency entry in test [7] was “inactive”.

In the case of `O=C(OCC#CCSc1nnc(-c2cccc3ccccc23)o1)c1cc2ccccc2s1`, the Potency result in test [1], in test [2], in test [3], in test [8], in test [4] and in test [6] was “inactive” in each case. The Potency result in test [7] is “inactive”.

Turning to `CC1(C)CCC[C@@]2(C)[C@@H]1CC[C@@]1(C)OC(=O)C[C@H]21`, the Potency entry in test [1], in test [2], in test [4], in test [5] and in test [6] was “inactive” each time. Also, the Potency in test [8] was 8.33 µM (active).

As for `O=C(Nc1ccccc1-c1cn2c(CN3CCNCC3)csc2n1)c1cnc2ccccc2n1`, the Potency entry in test [1], in test [5] and in test [6] was “inactive” throughout. The Potency in test [2] is 23.5 µM (active); in test [3] it was 18.7 µM (active); in test [4] it was 27.3 µM (active).

Consider `O=C(O)CCC1CCC(c2cc(F)ccc2F)(S(=O)(=O)c2ccc(Cl)cc2)CC1` (stereo unspecified), for which the Potency result in test [1] and in test [5] was “inactive” throughout. For the same compound, the figures for the Potency in test [2], in test [3] and in test [8] were 11.8 µM (active), 1.48 µM (active) and 0.0662 µM (active), respectively.

With `CCc1ccc(C=C2SC(=S)NC2=O)cc1`, the Potency result in test [1], in test [2], in test [8], in test [4] and in test [6] was “inactive” in each case.

On to `CC(C)(C)OC(=O)N[C@H]1CCCCCC=C[C@@H]2C[C@@]2(C(=O)NS(=O)(=O)C2CC2)NC(=O)[C@@H]2C[C@@H](OC(=O)N3Cc4cccc(F)c4C3)CN2C1=O`, for which the Potency entry in test [1], in test [2], in test [3], in test [4], in test [5] and in test [6] was “inactive” in each case. In addition, the Potency in test [8] was 29.6 µM (active).
